Screens deposited in PubChem by National Center for Advancing Translational Sciences (NCATS).
D1 agonist – activates the human D1 dopamine receptor; hit rate 1% among 360,000; HEK293 T-REx D1 cells, calcium flux, agonist mode; AID 504660; activation, % at 2 µM; in the data active = activation above about 30%; note: 0% is about no effect
Target sequence (P21728 whole entry, looked up): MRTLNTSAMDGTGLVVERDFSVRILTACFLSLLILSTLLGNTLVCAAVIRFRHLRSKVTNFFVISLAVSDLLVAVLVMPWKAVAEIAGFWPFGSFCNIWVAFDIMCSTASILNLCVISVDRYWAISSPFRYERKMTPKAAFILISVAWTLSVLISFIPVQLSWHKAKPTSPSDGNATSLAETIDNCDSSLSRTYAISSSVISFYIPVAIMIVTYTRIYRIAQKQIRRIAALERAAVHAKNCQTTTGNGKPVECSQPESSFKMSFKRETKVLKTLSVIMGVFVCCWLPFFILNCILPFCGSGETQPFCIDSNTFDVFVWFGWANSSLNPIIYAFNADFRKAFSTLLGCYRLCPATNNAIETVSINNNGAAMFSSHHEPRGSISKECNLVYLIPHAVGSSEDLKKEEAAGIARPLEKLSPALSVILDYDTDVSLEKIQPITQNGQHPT
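Inducible HEK293 T-REx D1 cells, force-coupled to calcium signalling, were plated at 4000 cells/well with tetracycline and held overnight at 30 C. After no-wash calcium dye loading, compound-evoked calcium rise over 180 s flagged agonists.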
TRPV1 ag – activates the human vanilloid receptor TRPV1. Q8NER1. TRPV1-expressing cells, Fluo-8 calcium influx, agonist mode. activation, % at 8.33 µM. hit rate 0.19% among 320,000. AID 540275; in the data active = activation above about 80%; inconclusive = between about 30% and that limit; note: 0% is about no effect
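Fluo-8 calcium influx in TRPV1-expressing cells, kinetic read (ex 480/em 520 nm). Compound added and read 3 min for agonist activity, followed by capsaicin at EC20 final and 2 min further read for enhancement.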
TRPV1 potentiator – enhances activation of the human vanilloid receptor TRPV1; Q8NER1; TRPV1-expressing cells, Fluo-8 calcium influx, capsaicin EC20 potentiation; potentiation, % at 8.33 µM; hit rate 0.02% among 320,000; AID 540277; in the data active = potentiation above about 80%; inconclusive = between about 30% and that limit; note: 0% is about no effect
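TRPV1-expressing cells were cultured overnight at 35.5C and loaded with Fluo-8 calcium dye for 40 to 90 min at room temperature. After a 10 s baseline, compound was added and calcium influx was read kinetically for 3 min (ex 480/em 520 nm).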
D1 potentiator – potentiators of human D1 dopamine receptor | P21728 | HEK293 TREx D1 cells, calcium flux, dopamine EC20 potentiation | potentiation, % at 10 µM | hit rate 0.036% among 360,000; in the data active = potentiation above about 30%; note: 0% is about no effect
D1 antag – human D1 dopamine receptor antagonism; P21728; HEK293 TREx D1 cells, calcium flux, dopamine EC80; active compounds read low; activity change, negative = inhibition, % at 10 µM; hit rate 3.2% among 360,000; AID 504652; in the data active = activity change below about -30%; note: % is set by controls: 0 for no effect and ±100 for the full control effect
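HEK293 T-REx cells expressing inducible, force-coupled D1 receptor; no-wash Ca dye, 30–90 min RT. Cmpd → 180 s read at 1 Hz → EC80 DA → 180 s read.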
* marks the source's active call; other numbers are inactive results; ? = inconclusive; / = no result given; ! = not active in a repeat. In the library only some 4.2% were active in any assay of this set; here they are far more common.

SMILES | D1 agonist | TRPV1 ag | TRPV1 potentiator | D1 potentiator | D1 antag
CNCC/C=C1/c2ccccc2CSc2ccccc21 | 19.4 | 1.0 | -10.1 | -26.8 | -51.4*
CCC(=O)N1CCc2cc(CNS(=O)(=O)c3ccc(NC(=O)CC(C)C)cc3)ccc21 | 7.4 | / | / | -0.7 | -7.6
Cc1cc2cc(CNC(=O)c3cccc([N+](=O)[O-])c3)ccc2n1C | -1.3 | 17.5 | -1.9 | -3.5 | -28.9
O=C(CSc1nnnn1-c1ccccc1)NC(=O)Cc1ccccc1 | 5.3 | 14.6 | 11.0 | 5.3 | 8.2
O=C(CN1CCC(C(=O)c2ccc(F)cc2)CC1)Nc1ccc(F)cc1 | 7.5 | ? | 4.0 | -6.5 | -7.1
O=C(C1CCN(c2nc3ccccc3[nH]2)CC1)N1CCN(c2cccc(Cl)c2)CC1 | 15.4 | / | / | -3.9 | -15.9
O=C(Nc1ccccc1)c1cccc(N2C(=O)C3C4C=CC(C5CC45)C3C2=O)c1 (stereo not given) | 9.5 | 17.2 | -37.0 | 4.2 | -38.0*
COC(=O)/C(=C\C=C\c1ccccc1)NC(=O)c1ccccc1 | 0.1 | 15.5 | 10.4 | -5.5 | -30.4*
Cc1cccc(Cn2c(=O)n(Cc3ccc4c(c3)OCO4)c(=O)c3oc4ccccc4c32)c1 | 4.9 | / | / | -2.6 | 13.4
Cc1ccccc1OCC(=O)OCC(=O)c1ccc(OCc2ccccc2)cc1 | 54.6* | -1.0 | -2.5 | -3.8 | 16.3
COc1ccccc1CNC(=O)C1CCN(c2nc3ccc(Cl)cc3[nH]2)CC1 | 1.9 | / | / | 6.2 | -73.8*
CCN(CC)CCCNC(=S)N1CCn2c(nc3ccccc32)C1 | 1.6 | -1.5 | -9.7 | -1.4 | -8.3
O=C(O)COc1ccc(-c2nnn(CC(=O)O)n2)cc1 | -0.2 | 0.1 | 22.9 | -6.2 | -35.6*
Nc1c(C(=O)C2CC2)sc2nc(-c3ccccc3)cc(C(F)(F)F)c12 | 66.5* | 20.7 | -4.8 | -3.5 | 20.8
C=CCC(C(=O)NC(C)c1ccccc1)C(=O)NC(C)c1ccccc1 (stereo not given) | 32.4* | -2.6 | ? | 6.7 | -17.9
Cc1ccc(O)c(C(=O)c2cc(C#N)c3nc4ccccc4n3c2)c1 | 62.1* | 17.1 | -0.3 | 7.8 | 6.9
COc1ccc(-c2noc(CCC(=O)NCCN3CCN(c4ccccc4F)CC3)n2)cc1 | 8.8 | 1.8 | -1.1 | -7.3 | -5.3
COc1cc2c(cc1OC)C(COc1ccc3c(C)cc(=O)oc3c1)N(C(=O)CC(C)C)CC2 (stereo not given) | 3.2 | / | / | -0.1 | 4.3
Cc1ccc2cccc(NC(=O)C(C)(C)Oc3ccc(Br)cc3)c2n1 | 6.7 | / | / | -0.3 | -10.4
Nc1c(-c2ccc(Cl)cc2)cnn1C1CCS(=O)(=O)C1 (stereo not given) | 11.4 | -1.1 | -3.1 | -9.6 | -30.2*
COc1cc(/C=N/NC(=O)CNC(=O)c2ccco2)ccc1O | 3.8 | -3.4 | 6.2 | -2.3 | -48.1*
COc1ccc(C(=O)NNc2ncnc3c2cnn3-c2cccc(Cl)c2)cc1OC | -4.0 | / | / | 3.5 | -5.4
CC(=O)c1cn(CCOc2ccccc2C)c2ccccc12 | 17.7 | 3.5 | 8.8 | -7.3 | -38.0*
CN(C)S(=O)(=O)c1cccc(NC(=O)CSc2nnnn2-c2ccccc2)c1 | 15.2 | -1.6 | -2.2 | -6.0 | -41.3*
O=C(CSCc1cnn(-c2ccccc2)c1-n1cccc1)NCc1cccnc1 | 20.6 | -5.6 | -1.1 | -4.2 | 9.6
SMILES | D1 agonist | TRPV1 ag | TRPV1 potentiator | D1 potentiator | D1 antag
COc1ccc(NC(=O)/C(Cl)=C(/Cl)S(=O)Cc2ccc(Cl)cc2)cn1 (stereo not given) | -0.3 | 7.2 | -4.6 | -6.7 | -32.5*
Cc1cccc(-c2ccc3ncnc(NCc4cccs4)c3c2)c1 | 8.4 | ? | -6.7 | -9.9 | -46.0*!
Cn1c(CN2CCOCC2)nc2cc(NC(=O)c3ccccc3[N+](=O)[O-])ccc21 | 1.5 | / | / | -0.3 | 2.1
COC(=O)c1[nH]c2cccc(OC)c2c1NC(=O)CCN1CCC(C)CC1 | -0.4 | -0.5 | -21.3 | 0.2 | 6.1
COC(=O)c1sccc1NC(=O)Nc1cccc(C)c1 | 1.1 | 26.1 | -12.1 | -3.1 | -11.6
Cc1cc(=O)[nH]c2nnc(SCC(=O)Nc3ccc(OC(F)(F)F)cc3)n12 | -2.4 | / | / | 1.4 | /
COc1ccc(OCc2cc(C(=O)N(C)CC3CCCCO3)no2)c(Cl)c1 (stereo not given) | 2.1 | 29.6 | 2.5 | 0.5 | 3.1
CCOC(=O)c1c(C)oc2ncnc(NCCCN3CCN(c4cc(C)ccc4C)CC3)c12 | -0.7 | / | / | 1.6 | 0.2
Cc1cc(C)n(-c2ccc(Cl)c(C(=O)Nc3ccc(OC(F)(F)F)cc3)n2)n1 | 1.3 | 0.6 | 4.3 | -1.2 | -36.4*
Cc1ccc(C(=O)NC2CCN(CCCC(=O)c3ccc(F)cc3)CC2)cc1 | 3.0 | 0.9 | 7.8 | -9.9 | -38.5*
O=C(CNc1cc([N+](=O)[O-])ccc1NCCO)Nc1cccc(S(=O)(=O)N2CCCCC2)c1 | 0.5 | 0.4 | 2.6 | -5.5 | -5.2
Cc1cccc(NC(=O)N2CCN(C(=O)c3nsc4ccccc34)CC2)c1C | -0.7 | / | / | -1.8 | -0.9
CC(=O)Nc1ccc(NC2=C(Cl)C(=O)c3ccccc3C2=O)cc1 | 4.4 | 3.1 | -5.5 | -9.9 | -58.1*
Cc1ccc(NC(=O)CN2C(=O)C3(SCC(=O)N3c3cccc(Cl)c3)c3ccccc32)cc1C (stereo not given) | -0.1 | / | / | 0.5 | -8.6
O=C(O)CCN(Cc1ccccc1)S(=O)(=O)c1ccccc1Cl | 4.4 | -0.8 | 3.7 | 9.1 | 0.6
Cn1nc(C(F)(F)F)c2cc(C(=O)Nc3ccc(C(F)(F)F)cc3)sc21 | 21.5 | -5.9 | -53.4 | -7.2 | -45.3*
CCN(CC)c1ccc(/C=c2/sc3nnc(-c4ccccc4C)n3c2=O)cc1 | 31.2* | 6.3 | 6.3 | -4.5 | -25.0
COC(=O)CN1C(=O)CSc2ccc(S(=O)(=O)Nc3ccc(F)c(Cl)c3)cc21 | 1.5 | / | / | -1.4 | 3.2
CC1CCC(NC(=O)CN2CCN(S(=O)(=O)c3cccs3)CC2)CC1 (stereo not given) | 0.5 | 2.3 | 16.1 | -2.9 | -2.1
Cc1ccc(OCC(=O)Nc2ccc3nc(SCC(=O)N4CCc5ccccc54)sc3c2)cc1 | -0.2 | / | / | 3.8 | -34.5*
CC(C)Oc1ccc(/C=C/C(=O)NCC2COc3ccccc3O2)cc1 (stereo not given) | 6.5 | 20.0 | -13.5 | -0.7 | -91.4*
Cc1ccc2c(CC(=O)OC(C)C(=O)NCc3ccc4c(c3)OCO4)coc2c1 (stereo not given) | 9.1 | 21.4 | ? | -3.4 | -32.3*
CN(C)C(=O)c1cn(-c2ccccc2)c(=O)c2ccccc12 | 0.5 | -2.5 | 0.3 | 1.3 | -22.2
O=C(OCC#CCNc1nnc(-c2cccc3ccccc23)o1)c1cccs1 | 3.4 | / | / | 4.7 | 0.8
COc1cccc(NC(=S)N2CCCC2c2ccc(OC)c(OC)c2)c1 (stereo not given) | -0.9 | -0.6 | 4.9 | -5.2 | -60.6*
COc1ccccc1-c1nnc(SCC(=O)c2c(N)n(C3CC3)c(=O)[nH]c2=O)n1C | 1.7 | 1.3 | -0.9 | -2.6 | -16.8
CCN1CCN(c2ccc(NC(=O)COc3ccccc3Cl)cc2)CC1 | 9.2 | 4.0 | -42.3 | -15.5 | -42.0*
